These sequences were tested against NF-kB p50/p50 homodimer (Homo sapiens, UniProt P19838 P19838:1-433) (assay: EMSA). Settings: protein: extract; tags: nuclear extract of LPS-stimulated THP-1 cells; chain copies: 2 stated; dsDNA, one strand shown.
Description: The EMSA assay was employed to characterize oligonucleotide decoys for the NF-κB transcription factor. […] Using the above modified oligonucleotides to compete for binding for the above-mentioned NF-κB family members, it was possible to compare the binding affinity of these oligonucleotides against the high affinity radiolabeled probe and each other. This assay has also enabled the design of a decoy which selectively binds particular members of the NF-κB family. By using increasing concentrations of various oligonucleotides, it was observed that, by deleting or changing targeted residues in the binding site, it was possible to specifically decrease the binding of the decoy molecule to p50/p50 homodimers, while retaining the affinity for p65/p50 and cRel/p50 heterodimers.
The NF-κB gel shift assays (EMSA) were performed as follows. A double-stranded oligonucleotide containing a consensus NF-κB binding site (5′ […].GGC 3′) (SEQ ID NO: 26) was end-labeled with γ³²P-ATP using T4 Polynucleotide Kinase (Promega). One microgram of a nuclear extract prepared from LPS stimulated THP-1 cells (human monocyte cell line) was incubated with 35 fmol of radiolabeled probe in the presence or absence of competing unlabeled NF-κB double-stranded oligonucleotides (dsODN) or scrambled dsODN. The incubations were carried out at room temperature for 30 minutes in a 20 μl reaction volume composed of 10 mM Tris-HCl pH 8, 100 mM KCL, 5mM MgC12, 2mM DTT, 10% Glycerol, 0.1% NP-40, 0.025% BSA and 1 μg Poly-dIdC. The reactions were loaded onto a 6% polyacrylamide gel, subjected to electrophoresis and dried. The dried gels were imaged and quantitated using a Typhoon 8600 Phosphorlmager (Amersham) and ImageQuant software. The identity of the NF-κB proteins contained in complexes bound to the radiolabeled oligonucleotide probe were identified by pre-incubating the reactions for 5 minutes with individual antibodies specific for each member of the NF-κB family prior to the addition of the radiolabeled probe.

Chain of NF-kB p50/p50 homodimer (P19838 1-433, one chain of several): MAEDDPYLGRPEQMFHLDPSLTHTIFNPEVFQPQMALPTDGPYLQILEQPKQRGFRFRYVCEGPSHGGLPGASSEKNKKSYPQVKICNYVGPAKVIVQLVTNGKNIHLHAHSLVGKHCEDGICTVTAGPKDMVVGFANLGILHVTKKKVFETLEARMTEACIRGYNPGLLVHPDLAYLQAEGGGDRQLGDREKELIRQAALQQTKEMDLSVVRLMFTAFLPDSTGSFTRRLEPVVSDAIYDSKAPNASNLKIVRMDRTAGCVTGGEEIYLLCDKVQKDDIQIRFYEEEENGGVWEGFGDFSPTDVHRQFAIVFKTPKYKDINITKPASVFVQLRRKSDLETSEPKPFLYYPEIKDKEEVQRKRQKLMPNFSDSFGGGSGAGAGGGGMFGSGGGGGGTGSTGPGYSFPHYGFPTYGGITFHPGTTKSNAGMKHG

| Sequence | IC50 [fold molar excess] |
| --- | --- |
| AGTTGAGGATTTCCAGGC | 82 |
| AGTTGAGGGATTTCCAGGC | 69 |
| TCGGACTTTCCCTC | 62.5 |
| AGTTGAGGATTTCCCAGGC | 84 |
| TTGAGGACTTTCCAGGCTC | 85 |
| TCGGACTTTCCTC | 97 |
